Experimental findings from the supplement of paper PMC4466140 are described below.

A value given as a limit tells only on which side of the number the result lay.

One test concerns the target SpBzz1-D2. Kind of test: SPOT peptide array binding signal intensity (averaged, normalized) (arbitrary units (background-subtracted, floor 0; scale differs between SH3 domains)); higher = stronger binding of the SH3 domain to the peptide. In outline: (§1)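 Binding signal refers to normalized, background-subtracted spot intensity averaged over replicates, expressed in arbitrary units that differ between domains. GST-fused SH3 domains from four yeast species were incubated at 10 μg/ml overnight at 4°C on cellulose membranes of synthetic 15-mer peptides with cysteines replaced by serines. Bound protein was detected with anti-GST antibody, an HRP anti-mouse secondary and luminol, and quantified with Genespotter.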
With FIRKRAPTPPAPSRS, the “SPOT peptide array binding signal intensity” value came to 200.

In the next test the target is SpCyk3. Described as above. In outline: as §1
Take FIRKRAPTPPAPSRS: the “SPOT peptide array binding signal intensity” value came to 2.

The next test addresses SpHof1. The test is described as above. In short, it runs like this:
as §1
For the molecule FIRKRAPTPPAPSRS, the “SPOT peptide array binding signal intensity” value stood at 116.

For the next test, the target named is SpHof1-2. The description is as above. In outline: as §1
On to FIRKRAPTPPAPSRS, for which the “SPOT peptide array binding signal intensity” value stood at 10.5.

The target of another test is SpHof1-3. The description is as above. In short, it runs like this: as §1
As for FIRKRAPTPPAPSRS, the “SPOT peptide array binding signal intensity” value turned out to be 567.

Another test addresses SpHse1. The test is described as above. In outline: as §1
Take FIRKRAPTPPAPSRS: the “SPOT peptide array binding signal intensity” value came out at 377.

In another test the target is SpLsb1. The test is described as above. In outline:
as §1
On to FIRKRAPTPPAPSRS, for which the “SPOT peptide array binding signal intensity” value was determined as 556.

In the next test the target is SpLsb4. The description is as above. In short, it runs like this: as §1
In the case of FIRKRAPTPPAPSRS, the “SPOT peptide array binding signal intensity” value stood at 1130.

The target of the next test is SpMyo1. The test is described as above. In outline:
as §1
FIRKRAPTPPAPSRS: the “SPOT peptide array binding signal intensity” value is 24.5.

A further test concerns the target SpNbp2. Described as above. In short, it runs like this:
as §1
Take FIRKRAPTPPAPSRS: the “SPOT peptide array binding signal intensity” value worked out at 75.

The next test has as its target SpPex13. The description is as above. In short, it runs like this: as §1
Regarding FIRKRAPTPPAPSRS, the “SPOT peptide array binding signal intensity” value worked out at 33.

The target in another test is SpRvs167. The test is described as above. In outline:
as §1
FIRKRAPTPPAPSRS: the “SPOT peptide array binding signal intensity” value was determined as 293.

The next test addresses SpSla1-D1-D2. Described as above. In short, it runs like this:
as §1
For the molecule FIRKRAPTPPAPSRS, the “SPOT peptide array binding signal intensity” value came out at 19.

For another test, the target named is SpSla1-D3. The description is as above. In short, it runs like this:
as §1
Regarding FIRKRAPTPPAPSRS, the “SPOT peptide array binding signal intensity” value is 4.

The next test deals with AgAbp1. The description is as above. In short, it runs like this: as §1
For the molecule PALPSLPPPPLLNVD, the “SPOT peptide array binding signal intensity” value is at most 0.

A further test concerns the target AgBbc1. The test is described as above. In outline:
as §1
Turning to PALPSLPPPPLLNVD, the “SPOT peptide array binding signal intensity” value was determined as 0.5.

A further test addresses AgBem1-D1. Described as above. In short, it runs like this: as §1
Regarding PALPSLPPPPLLNVD, the “SPOT peptide array binding signal intensity” value was at most 0.

Another test has as its target AgBzz1-D1. The description is as above. In short, it runs like this: as §1
With PALPSLPPPPLLNVD, the “SPOT peptide array binding signal intensity” value was at most 0.

Another test deals with AgBzz1-D2. The test is described as above. In short, it runs like this: as §1
PALPSLPPPPLLNVD: the “SPOT peptide array binding signal intensity” value is 8.5.

Another test addresses AgCyk3. Described as above. In outline:
as §1
In the case of PALPSLPPPPLLNVD, the “SPOT peptide array binding signal intensity” value was at most 0.

Another test has as its target AgFus1. The test is described as above. In short, it runs like this: as §1
Consider PALPSLPPPPLLNVD, for which the “SPOT peptide array binding signal intensity” value was at most 0.

A further test has as its target AgHof1. The test is described as above. In outline: as §1
Take PALPSLPPPPLLNVD: the “SPOT peptide array binding signal intensity” value worked out at 1370.

The target of the next test is AgHse1. The test is described as above. In short, it runs like this: as §1
Take PALPSLPPPPLLNVD: the “SPOT peptide array binding signal intensity” value was at most 0.

In another test the target is AgLsb1. The description is as above. In outline:
as §1
Take PALPSLPPPPLLNVD: the “SPOT peptide array binding signal intensity” value is at most 0.

The next test concerns the target AgLsb4. The description is as above. In outline:
as §1
Turning to PALPSLPPPPLLNVD, the “SPOT peptide array binding signal intensity” value was at most 0.

A further test addresses AgMyo5. The test is described as above. In outline:
as §1
As for PALPSLPPPPLLNVD, the “SPOT peptide array binding signal intensity” value amounted to 2040.

Another test has as its target AgNbp2. The test is described as above. In short, it runs like this:
as §1
On to PALPSLPPPPLLNVD, for which the “SPOT peptide array binding signal intensity” value is at most 0.

The target of the next test is AgRvs167. The description is as above. In outline:
as §1
For PALPSLPPPPLLNVD, the “SPOT peptide array binding signal intensity” value was at most 0.

Another test addresses AgSho1. Described as above. In outline: as §1
Consider PALPSLPPPPLLNVD, for which the “SPOT peptide array binding signal intensity” value came to 77.5.

A further test concerns the target AgSla1-D1-D2. Described as above. In short, it runs like this: as §1
Take PALPSLPPPPLLNVD: the “SPOT peptide array binding signal intensity” value was at most 0.

The target in another test is AgSla1-D3. The test is described as above. In short, it runs like this:
as §1
On to PALPSLPPPPLLNVD, for which the “SPOT peptide array binding signal intensity” value was at most 0.

The target in another test is CaAbp1-D1. The test is described as above. In short, it runs like this:
as §1
Consider PALPSLPPPPLLNVD, for which the “SPOT peptide array binding signal intensity” value worked out at 12.

The next test deals with CaAbp1-D2. The test is described as above. In outline: as §1
Turning to PALPSLPPPPLLNVD, the “SPOT peptide array binding signal intensity” value was found to be 22.

In a further test the target is CaBbc1. The test is described as above. In short, it runs like this:
as §1
Regarding PALPSLPPPPLLNVD, the “SPOT peptide array binding signal intensity” value was at most 0.

Another test deals with CaBem1-D1. The test is described as above. In outline:
as §1
On to PALPSLPPPPLLNVD, for which the “SPOT peptide array binding signal intensity” value was at most 0.

The target in a further test is CaBzz1-D1. Described as above. In short, it runs like this: as §1
Take PALPSLPPPPLLNVD: the “SPOT peptide array binding signal intensity” value was at most 0.

The next test addresses CaBzz1-D2. The test is described as above. In short, it runs like this:
as §1
As to PALPSLPPPPLLNVD, the “SPOT peptide array binding signal intensity” value turned out to be 1.

The target of the next test is CaCyk3. The description is as above. In short, it runs like this: as §1
For the molecule PALPSLPPPPLLNVD, the “SPOT peptide array binding signal intensity” value is at most 0.

The target of the next test is CaFus1. The description is as above. In outline:
as §1
Regarding PALPSLPPPPLLNVD, the “SPOT peptide array binding signal intensity” value is at most 0.

The target of another test is CaHof1. The description is as above. In short, it runs like this: as §1
Take PALPSLPPPPLLNVD: the “SPOT peptide array binding signal intensity” value was found to be 1170.

Another test addresses CaHse1. The description is as above. In outline: as §1
For the molecule PALPSLPPPPLLNVD, the “SPOT peptide array binding signal intensity” value stood at 0.25.

In a further test the target is CaLsb1. Described as above. In short, it runs like this:
as §1
Regarding PALPSLPPPPLLNVD, the “SPOT peptide array binding signal intensity” value stood at 0.25.

For the next test, the target named is CaLsb4. Described as above. In outline:
as §1
As to PALPSLPPPPLLNVD, the “SPOT peptide array binding signal intensity” value was at most 0.

Another test has as its target CaMyo5. Described as above. In outline: as §1
Turning to PALPSLPPPPLLNVD, the “SPOT peptide array binding signal intensity” value was found to be 293.
